An excerpt weighted towards active compounds, which were near 5.5% of everything screened.
CBFb RUNX1 block = qHTS Assay for Compounds Blocking the Interaction Between CBF-beta and RUNX1 for the Treatment of Acute Myeloid Leukemia; Runt-related transcription factor 1 (Homo sapiens) + Core-binding factor subunit beta …; AID 1477, 2009; AlphaScreen CBFb-His/RUNX1-biotin binding, biochemical; 230,000 tested, under 10 active; Potency, µM (series often up to 59.8 µM), for the others: at the highest dose activity, negative = inhibition, hits mostly inhibitors; further: % of control where 0% means no effect
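Proteins preincubated together for 20 min at RT before compound addition; 15 min later, nickel and streptavidin beads were added and left 90 min prior to AlphaScreen measurement.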
CtBP-E1A inh = qHTS Assay for Inhibitors of the CtBP/E1A Interaction | CtBP / adenovirus E1A interaction (AlphaScreen) | AlphaScreen GST-E1A/His-CtBP binding, 1536-well; active compounds read low | activity change, % (concentration not given with the values) | actives 0.49% (n = 340,000); in the data active means activity change below about -65%; inconclusive means mostly about -30% to -63%; further: on the % scale 0 is the no-effect control and ±100 the full control effect
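GST-E1A and His-tagged CtBP (125 nM each as 5X stock) were preincubated with pin-transferred compound for 2 h at 37 °C in the dark, then glutathione donor and nickel acceptor beads were added for 1 h before AlphaScreen reading.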
VP16 counter = VP16 counterscreen qHTS for inhibitors of ROR gamma transcriptional activity; Potency, µM (highest dose often 53.6 µM), for the others: at the top dose activity, negative = inhibition, most hits filed as inhibitors; AID 2546, 2010; Drosophila S2 Gal4-VP16 UAS-luciferase, luminescence, 20 h; actives 3.5% (n = 310,000);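 further: Gal4-VP16 expression switched on by copper sulfate through the metallothionein promoter; potency means the concentration at half of the fitted maximal effect; on the % scale 0 is the no-effect control and ±100 the full control effect; nearly all actives have a fitted effect of over 50% in size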
RORg inh = qHTS for inhibitors of ROR gamma transcriptional activity. Nuclear receptor ROR-gamma (Mus musculus), P51450. Drosophila S2 Gal4-RORgamma UAS-luciferase reporter, 20 h. Potency, µM (top dose mostly 53.6 µM), for the others: at the highest dose activity change, negative = inhibition, hits mostly inhibitors. actives 5.4% (n = 310,000). AID 2551, 2010; further: potency means the concentration at half of the fitted maximal effect; on the % scale 0 is the no-effect control and ±100 the full control effect; nearly all actives have a fitted effect of over 60% in size
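In this cell-based reporter format, copper sulfate (700 uM final) drives Gal4–ROR gamma fusion expression from a metallothionein promoter in Drosophila Schneider cells; compounds preincubated 1 hr, reporter read after 20 hr at ambient temperature.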
MBNL1 CUG block = qHTS Assay for Inhibitors of MBNL1-poly(CUG) RNA binding; Muscleblind-like protein 1 (Homo sapiens), Q9NR56; actives 0.036% (n = 280,000); TR-FRET MBNL1-His/biotin-(CUG)12 binding, 665/545 ratio; AID 2675, 2010; Potency, µM (titrated, usually from 57.5 µM), for the others: at the highest dose activity change, negative = inhibition, hits mostly inhibitors; active means well fitted inhibition curve with a large enough effect in the signal ratio, with a control signal flat, not every such curve was filed as active; inconclusive means small, poorly fitted or top-dose-only effect, or effect the other way, or a change in a side signal; inactive means no such curve, though single readings can be large or run the other way; the % refers to the signal ratio; further: potency means the concentration at half of the fitted maximal effect; on the % scale 0 is the no-effect control and ±100 the full control effect
Target sequence (Q9NR56 whole entry, looked up): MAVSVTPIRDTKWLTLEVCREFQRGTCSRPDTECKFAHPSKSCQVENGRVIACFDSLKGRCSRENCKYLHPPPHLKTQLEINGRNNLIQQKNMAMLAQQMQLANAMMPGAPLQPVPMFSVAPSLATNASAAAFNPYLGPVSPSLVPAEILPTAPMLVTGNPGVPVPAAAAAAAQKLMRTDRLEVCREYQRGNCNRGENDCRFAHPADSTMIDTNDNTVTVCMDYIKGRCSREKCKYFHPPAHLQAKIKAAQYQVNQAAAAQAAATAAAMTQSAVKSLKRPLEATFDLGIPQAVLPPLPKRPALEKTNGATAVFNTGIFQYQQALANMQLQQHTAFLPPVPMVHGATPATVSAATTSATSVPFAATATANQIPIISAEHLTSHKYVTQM
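Compound titration spanned 92 nM–58 uM against the MBNL1-His/biotin-(CUG)12 complex. After 60 min at room temperature with 5 nM streptavidin-XL665 and 0.055 ng/ul terbium anti-His, ratiometric 665/545 nm emission (Ex 340 nm) normalized to controls.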
Six1-Eya2 blk = qHTS Assay for Inhibitors of the Six1/Eya2 Interaction | AlphaScreen GST-Six1/His-Eya2 binding, biochemical; active compounds read low | activity change, % (test concentration not listed) | actives 0.56% (n = 360,000) | Homeobox protein SIX1 (Homo sapiens) + Protein phosphatase EYA2 (Homo sapiens), …; in the data active means activity change below about -65%; inconclusive means mostly about -30% to -63%; further: on the % scale 0 is the no-effect control and ±100 the full control effect
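GST-Six1 + His-Eya2 (5X stock: 250/500 nM); Tris pH 8.0, 300 mM NaCl, 0.05% BSA, 0.02% Tween 20; GSH donor/Ni acceptor beads; 1 h 37 °C dark; AlphaScreen readout.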
Starred values were filed as active, the others as inactive; ? = inconclusive; . = not tested or not shown; [ ] = another dose, or the depositor's remark. Unless noted, the call rests on the fitted dose curve; in most records, active means well fitted curve in the direction sought with a large enough effect; inconclusive means small, poorly fitted or top-dose-only effect, or another doubt; inactive means no such curve, though single readings can be large; an effect the other way counts as inactive or inconclusive.

SMILES	CBFb RUNX1 block	CtBP-E1A inh	VP16 counter	RORg inh	MBNL1 CUG block	Six1-Eya2 blk
CC(OC(=O)c1ccco1)C(=O)Nc1ccc(C(F)(F)F)cc1 (stereo unspecified)	.	.	.	.	.	4
O=C(c1ccc(Cl)cc1)C(CN1CCCC1)c1ccccc1 (stereo unspecified)	.	.	5.6µM*	11µM*	-6%	2
CCC(=O)NC(=S)Nc1ccc(NC(=O)c2ccc(Br)o2)cc1	9%	.	9%	11µM*	32%	-2
COc1cc(/C=N/n2c(C)n[nH]c2=S)ccc1OCc1ccc(F)cc1	1%	-9	13%	4µM*	11%	-16
CCNc1ncc2nc(-c3ccc(OC)cc3)c(=O)n(CCC#N)c2n1	.	.	-4%	5%	.	.
COc1ccc(N2CCN(CC(=O)Nc3c(C)cccc3C)CC2)cc1	.	1	.	.	.	1
Cc1cc(C)n(-c2nc(NCC3CCCO3)c3c4c(sc3n2)COC(C)(C)C4)n1 (stereo unspecified)	-9%	-2	3.2µM*	2.8µM*	6%	-8
COc1ccc(O)c(C(=O)CC(=O)c2ccncc2)c1	.	-11	.	.	.	-12
COCCOC1CCN(C(=O)c2cc(COc3ccc(-n4cncn4)cc3)on2)CC1	.	2	3%	2%	-4%	1
CC1CCCCN1C(=O)c1cc(S(=O)(=O)N2CCCCC2)c[nH]1 (stereo unspecified)	.	7	1%	-12%	2%	5
CC(=O)N/C(N)=N/c1nc2cc(C)ccc2o1	2%	.	?	11µM*	0%	-2
N#C/C(=C\c1cccnc1)c1ccc([N+](=O)[O-])cc1	.	-1	13µM*	?	?	-4
Nc1[nH]c(N=NC(=O)c2ccc(Cl)cc2)c2ccccc12	-5%	-12	?	5.6µM*	-1%	-8
CCCCCC(=O)N(O)C1CC(=O)N(c2ccccc2)C1=O (stereo unspecified)	-2%	-2	7.1µM*	16µM*	-6%	0
CC(C)c1ccc(/C=N/NC(=O)c2ccccn2)cc1	-3%	-19	?	11µM*	7%	-2
O=C(COC(=O)c1cncc(Br)c1)Nc1ccc2c(c1)OCO2	-15%	-4	0%	26%	.	-7
COc1ccc2[nH]cc(CCNC(=O)/C=C/[C@H]3O[C@@H](n4cnc5c(NC(=O)c6ccccc6)ncnc54)[C@H](O)[C@@H]3O)c2c1	.	-7	.	.	.	1
Cc1cc(=O)[nH]c(SCC(=O)Nc2nc(-c3ccccc3)c(-c3ccccc3)o2)n1	20%	2	-8%	-5%	-18%	3
CC(=O)Nc1ccc(S(=O)(=O)N2CCN=C2SCc2ccc([N+](=O)[O-])cc2)cc1	.	-10	?	?	?	-16
O=C(N/N=C/c1cccs1)c1ccc2c(c1)OCO2	2%	-5	?	14µM*	?	-7
COc1ccccc1NC(=S)c1ccccc1	6%	-3	?	?	.	-4
Cc1ccc(Cn2cnc3ccccc32)cc1C	1%	6	?	10µM*	-15%	-4
CCN(C[C@H]1N[C@@](Cc2ccccc2)(C(=O)OC)[C@H]2C(=O)N(C)C(=O)[C@@H]12)C(=O)Nc1ccc(Cl)cc1	.	5	.	.	.	5
O=C(COc1ccccc1)Nc1nnc(-c2ccc(F)cc2)o1	.	?	6.3µM*	?	-8%	?
S=C(NCCCN1CCOCC1)NC1CC1	2%	8	6%	-10%	-3%	0
SMILES	CBFb RUNX1 block	CtBP-E1A inh	VP16 counter	RORg inh	MBNL1 CUG block	Six1-Eya2 blk
CCCOc1ccc(C(=O)NC(=S)NNC(=O)c2c(-c3ccccc3)noc2C)cc1	-23%	?	?	4µM*	1%	?
CCCn1c(=S)[nH]c2cc(C(=O)N3CCN(C4CCCCC4)CC3)ccc2c1=O	.	5	-12%	10µM*	3%	4
COC(=O)c1ccc(/C=C(/NC(=O)c2ccccc2)C(=O)N2CCOCC2)cc1	.	1	-12%	-1%	-5%	1
O=C(NC(=S)Nc1ccc(Cl)cn1)C12CC3CC(CC(C3)C1)C2	14%	.	4µM*	6.3µM*	-9%	-8
NC(=O)c1ncn([C@@H]2O[C@H](CNCc3cccn3-c3ccncc3)[C@@H](O)[C@H]2O)n1	.	0	.	.	.	-2
COc1ccc(CCNC(=O)C(=O)NCC2OCCN2S(=O)(=O)c2ccc(Br)cc2)cc1OC (stereo unspecified)	-6%	7	7.9µM*	?	6%	13
Cc1ccc(NC(=S)c2nc3ccccc3[nH]2)c(C)c1	?	?	?	14µM*	0%	-72*
COc1cccc2sc(Nc3nnc(-c4cccs4)o3)nc12	-20%	-4	2µM*	1.4µM*	45%	-1
Cc1ccc(C(C[N+](=O)[O-])n2nc(C)cc2C)cc1 (stereo unspecified)	-5%	-6	2%	-22%	1%	4
Cc1ccc(-c2csc(NC(=O)CN3CCOCC3)n2)cc1C	.	-4	1%	35%	-2%	-9
CC(=O)Nc1ccc(OC(=O)c2ccccc2O)cc1	6%	.	22%	-1%	.	.
CC(C)Oc1ccc(C(=O)Nc2nnc(SCC(=O)N3CCOCC3)s2)cc1	0%	1	1.8µM*	3.2µM*	-1%	-7
Cc1ccc(S(=O)(=O)Oc2ccccc2/C=N/Nc2ccc(C(=O)O)cc2)cc1	-11%	-2	7%	-17%	-6%	-1
CCOC(=O)C1=C(COC(=O)c2ccc(OC)c(S(=O)(=O)N3CCOCC3)c2)NC(=O)NC1C (stereo unspecified)	.	4	.	.	.	-2
O=C1CC2(CCN(C(=O)c3ccc(Br)cc3)CC2)Oc2ccccc21	.	4	.	.	.	2
CCOP(=O)(OCC)c1nc(-c2ccc(OC)cc2)oc1N1CCOCC1	5%	2	-11%	20%	-3%	-6
O=C(CCNC(=O)c1ccccc1Cl)NCC(c1ccco1)N1CCCC1 (stereo unspecified)	.	5	.	.	.	-1
COc1ccc(-c2noc(-c3ccc(Cl)cc3[N+](=O)[O-])n2)cc1OC	-6%	?	-2%	33%	.	-27
Fc1ccc(NC(=S)N2N=CCC2c2ccccc2)cc1 (stereo unspecified)	-13%	6	7.9µM*	3.5µM*	-3%	-1
COc1ccc2ccccc2c1C1NC(=O)NC(C)=C1[N+](=O)[O-] (stereo unspecified)	.	-26	11µM*	-36%	?	-9
